Experimental data as given in article PMC7819943, “Rice protein-binding microarrays: a tool to detect cis-acting elements near promoter regions in rice”.
Over roughly 35,000 sequences, “fluorescence intensity (a.u.)” has its median near 10,000; the highest 2% begin near 52,000. The full list was thinned out, with the highest values kept by preference.

biological target: T1, OsWOX13 (Oryza sativa, UniProt Q5QMM3 1-267); test: protein-binding microarray (RPBM); PBS, 2% BSA, 51.3 ng/ul salmon testes DNA, 50 uM zinc acetate, 200 nM TF, 25 C, 1 h; high values mean tight binding; conditions: protein: recombinant; tags: N-terminal polyhistidine and DsRed monomer fusion (pET32a); label: CyDye5-dUTP incorporated in the synthesized complementary strand; 3' TTTTT single-stranded linker to array surface; dsDNA, one strand shown
T1 sequence: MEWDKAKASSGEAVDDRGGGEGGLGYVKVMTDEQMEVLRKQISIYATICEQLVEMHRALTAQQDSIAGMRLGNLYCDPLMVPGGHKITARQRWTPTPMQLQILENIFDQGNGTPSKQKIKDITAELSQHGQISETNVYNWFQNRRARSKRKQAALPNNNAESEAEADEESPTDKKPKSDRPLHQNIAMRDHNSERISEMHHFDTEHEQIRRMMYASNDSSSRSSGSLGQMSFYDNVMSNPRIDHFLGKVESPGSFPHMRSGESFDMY
Method in brief: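 An Axon 4000B scanner gave the binding signal as per-feature fluorescence intensity in arbitrary units. This followed washing of a custom Agilent array that had been incubated for 1 h at 25 °C with 200 nM protein in PBS, 2% BSA, salmon testes DNA and 50 µM zinc acetate. The proteins were transcription factors fused at the N-terminus to polyhistidine and DsRed, expressed in E. coli BL21-CodonPlus and purified on Ni–NTA.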

| Sequence | binding signal |
| --- | --- |
| GTCCTACATATGCTAAATTGGCAATATGTAAAGATTTACTCGGAGTCACCTAGTGCAG | 4980 fluorescence intensity (a.u.) |
| CTTAATTACTATTCCCTCCGTCATACAATATAAGAGATTTCGGAGTCACCTAGTGCAG | 22500 fluorescence intensity (a.u.) |
| CGGGTTTGATTTGATTTGATTTTGATTTTGATTTGCTTCTCGGAGTCACCTAGTGCAG | 53400 fluorescence intensity (a.u.) |
| TAGCTTAGCTCGTATTCGTATAAAACGTAGTACAAGGTTCCGGAGTCACCTAGTGCAG | 61300 fluorescence intensity (a.u.) |
| CCATTGATTATAATTAAAGACTGTTAGGCAATTGACACAACGGAGTCACCTAGTGCAG | 54000 fluorescence intensity (a.u.) |
| AGTGATGGCATTGACTGACTTGGGGAAGGAAACAATCGAGCGGAGTCACCTAGTGCAG | 16000 fluorescence intensity (a.u.) |
| CCACCTGTGATTGAAAACAATTACTTTTGAACATGCGCAGCGGAGTCACCTAGTGCAG | 55200 fluorescence intensity (a.u.) |
| GTGATCACCCTTTGATTGACCCGCACCCGCATCCCTTTCCCGGAGTCACCTAGTGCAG | 35500 fluorescence intensity (a.u.) |
| GACTTTAATGATGCTGACACCGGCTTAATTAGTATTGCGGCGGAGTCACCTAGTGCAG | 8560 fluorescence intensity (a.u.) |
| AGAATAATTATTTAAGTTAAGGTGTGTCACACCCCAATCCCGGAGTCACCTAGTGCAG | 25100 fluorescence intensity (a.u.) |
| GTTATCATGATTTATATTCCCAAGGTTTGACTTAAACATTCGGAGTCACCTAGTGCAG | 11400 fluorescence intensity (a.u.) |
| AGCTAATTTATGCATGCATGGATTCCGATGGAGGAGCTGTCGGAGTCACCTAGTGCAG | 19400 fluorescence intensity (a.u.) |
| ATAAAATTTAATATTAAATATGCATTTGAACAGCTATAAACGGAGTCACCTAGTGCAG | 6360 fluorescence intensity (a.u.) |
| GACGCCGTCAGCAATGATTGCCTTGCTAGCAGCTGCTTGACGGAGTCACCTAGTGCAG | 4390 fluorescence intensity (a.u.) |
| TAAATTTATAGTCAATTGTAGCATGAGCTCTAATAAACTGCGGAGTCACCTAGTGCAG | 4880 fluorescence intensity (a.u.) |
| GATGTGATTGGATTAATTTTCAAAAGTACTTTTATATGATCGGAGTCACCTAGTGCAG | 56300 fluorescence intensity (a.u.) |
| TTACGATGATATATAATTGGACGGAAGCAGCGATCATGCTCGGAGTCACCTAGTGCAG | 14100 fluorescence intensity (a.u.) |
| TACCGATAATTTGTTATAGATCCCTAGACGTACATTCCTCCGGAGTCACCTAGTGCAG | 19900 fluorescence intensity (a.u.) |
| AGGACATAATTTTAATGGGGAAATTGGTTCCATACCATCTCGGAGTCACCTAGTGCAG | 20500 fluorescence intensity (a.u.) |
| TTAAAATTAACTTTAAAATTTAAATTTAGATTTTAATTTTCGGAGTCACCTAGTGCAG | 25700 fluorescence intensity (a.u.) |

| Sequence | binding signal |
| --- | --- |
| TTTGATTTATATGCCATTGCCTTTGCTGAACAGAAAAGCTCGGAGTCACCTAGTGCAG | 37600 fluorescence intensity (a.u.) |
| CTAGCCACTTGGTATAATTGACTGAGTCTTGATAAAGCTTCGGAGTCACCTAGTGCAG | 7350 fluorescence intensity (a.u.) |
| CTTATTAGCACATGATTAATTAATTATTAACTATTATAAACGGAGTCACCTAGTGCAG | 19500 fluorescence intensity (a.u.) |
| AATTAGTAAATACTTAATTAATCATGAGAAAATGTATTGCCGGAGTCACCTAGTGCAG | 3350 fluorescence intensity (a.u.) |
| TATTAATTGATGCGATTTAAATTATCTTTGGTCTTGATGTCGGAGTCACCTAGTGCAG | 50000 fluorescence intensity (a.u.) |
| CAAATGTAATTTCGCACTATTCTTATCTAATGTTTGACATCGGAGTCACCTAGTGCAG | 4370 fluorescence intensity (a.u.) |
| TGTCCACTGAAATTGATTGGAGATCGATGTGATGGTCAAGCGGAGTCACCTAGTGCAG | 40200 fluorescence intensity (a.u.) |
| AATAACACAATTGTTGATAATTGTTGGATTACTTTGTGAGCGGAGTCACCTAGTGCAG | 16000 fluorescence intensity (a.u.) |
| GTGATTTTGTTAAACTTAGGCTGCTTGTTTCATCAATTGCCGGAGTCACCTAGTGCAG | 3740 fluorescence intensity (a.u.) |
| AACATTGATTAATATTGGTCAAAATATTTTCAACTCTAAACGGAGTCACCTAGTGCAG | 19200 fluorescence intensity (a.u.) |
| TAAATTGACAAATTCAACCTAGGCCTGGACTTATTTGGCGCGGAGTCACCTAGTGCAG | 57500 fluorescence intensity (a.u.) |
| ATCAATAATTGAACATATTTTCATAATAAATTTGTCTTGGCGGAGTCACCTAGTGCAG | 42100 fluorescence intensity (a.u.) |
| AGTGATTAGTGAAGCAAAGGAAGACGACGAGTGACACGAGCGGAGTCACCTAGTGCAG | 21900 fluorescence intensity (a.u.) |
| TGCCATTGTCAATCTCTCTGCTCTCCTCATGTAACTGATGCGGAGTCACCTAGTGCAG | 3180 fluorescence intensity (a.u.) |
| ATATAAATTTGGAACAAATTCAACATCATGTTATCCTAGGCGGAGTCACCTAGTGCAG | 4060 fluorescence intensity (a.u.) |
| TTTAACACAAATGAGAACTTGATCGATTCCTCGTATTGTTCGGAGTCACCTAGTGCAG | 3850 fluorescence intensity (a.u.) |
| TGATTGTACGTATTCTGATTGATTGCTTATCGATATCTCACGGAGTCACCTAGTGCAG | 26100 fluorescence intensity (a.u.) |
| CTGGACTGTCAAATCAAGGAGGATTGCGTACTAATCATGTCGGAGTCACCTAGTGCAG | 9940 fluorescence intensity (a.u.) |
| TAAGTATCCTTGATTGATTGCCTGATCGATCAGCTGCTAGCGGAGTCACCTAGTGCAG | 55000 fluorescence intensity (a.u.) |
| AGATGGGAATCATTATCAATCTATCATCCTAAATATAAACCGGAGTCACCTAGTGCAG | 4070 fluorescence intensity (a.u.) |

| Sequence | binding signal |
| --- | --- |
| TTTTATTAACTGTAAACGTCACATGTTCTGTCATACGCGTCGGAGTCACCTAGTGCAG | 5270 fluorescence intensity (a.u.) |
| TTTTATAATTATATAGCACACCCCACTTCACACGCATATCCGGAGTCACCTAGTGCAG | 15300 fluorescence intensity (a.u.) |
| TACGCCTGATTGGATCCCCACCCCTATCTCCACTGACTGTCGGAGTCACCTAGTGCAG | 34100 fluorescence intensity (a.u.) |
| CCTAATTAAGTGGATTTTAGTTTTATATATTATTTAACTTCGGAGTCACCTAGTGCAG | 25700 fluorescence intensity (a.u.) |
| TGCGAAATTTAGCGTGAGAAATTAAGTGATTGATTGAGAGCGGAGTCACCTAGTGCAG | 26900 fluorescence intensity (a.u.) |
| TGCTGTAATTACTTTTCTGTAATTTGGATTAATCCTTCGCCGGAGTCACCTAGTGCAG | 40800 fluorescence intensity (a.u.) |
| TTGGCGATTGATTGGGGAAAGGAAACTTTGCTAGGTCAATCGGAGTCACCTAGTGCAG | 53500 fluorescence intensity (a.u.) |
| AATAATTTTCTTTTGTCACACTGTTTCTTCTCTAATCTATCGGAGTCACCTAGTGCAG | 5890 fluorescence intensity (a.u.) |
| AATTTGAATTTTGTTAAGTTAAATTTGATGAACTGGGGCCCGGAGTCACCTAGTGCAG | 5490 fluorescence intensity (a.u.) |
| GCACTGATTGAATTGAACTGTATAGAACAAAATGAAATTTCGGAGTCACCTAGTGCAG | 19600 fluorescence intensity (a.u.) |
| GATAACGTGGCCAAATTATATCAGACGTTCATGTTTAGATCGGAGTCACCTAGTGCAG | 5800 fluorescence intensity (a.u.) |
| CAATGATTGGACTAAAGAAAATGCTAATATTAATGGTATGCGGAGTCACCTAGTGCAG | 52300 fluorescence intensity (a.u.) |
| TCAATTAATTAATTAATTAACTACACTTTCACACGAGTCTCGGAGTCACCTAGTGCAG | 52700 fluorescence intensity (a.u.) |
| CAATACATAACAGACAAATTATCAAAATAGATTAAAGTTTCGGAGTCACCTAGTGCAG | 4710 fluorescence intensity (a.u.) |
| AACCAGATTCACCGTGATTAGTTTCACCCTAGTCTAGTCTCGGAGTCACCTAGTGCAG | 10800 fluorescence intensity (a.u.) |
| ATGATTTTCATCCGTTAGATTTGATGAATAAAGTATGAAGCGGAGTCACCTAGTGCAG | 11100 fluorescence intensity (a.u.) |
| TATAATTGAATAAATTTTCATATTATATTTATCTTGTGTTCGGAGTCACCTAGTGCAG | 63100 fluorescence intensity (a.u.) |
| GAATACTGACAGTAAAGATGATTGCAGAATTAGCTCATAGCGGAGTCACCTAGTGCAG | 19400 fluorescence intensity (a.u.) |
| CCTGTTGATTGGATATCTGGAACCTGAAATCCTGAATACGCGGAGTCACCTAGTGCAG | 55800 fluorescence intensity (a.u.) |
